# Hedgehog inh: blocks Sonic Hedgehog signaling. Shh-LIGHT2 Gli-luciferase reporter, 30 h. AID 2313. inhibition, % (no concentration beside the values). actives 2.1% (n = 22,000);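 active means mean inhibition across valid replicates above about 65%, limit read from the data; inconclusive means mean under the limit, yet half or more replicates past it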;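 further: pathway switched on by Shh-conditioned medium diluted 1 in 25 in low serum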
# MITF inhib: blocks MITF activity; TRPM1 promoter luciferase, luminescence, 24 h; AID 2240; inhibition, % (test concentration not listed); actives 0.28% (n = 37,000); in the data active means inhibition above about 85%; inconclusive means no clear call, values can overlap the other calls; inactive means below about 68%;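 further: human melanocyte line stably carrying TRPM1 promoter luciferase reporter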
# NOMO-1 viab: STK33 inhibitor candidate reducing NOMO-1 cell viability. NOMO-1 AML viability, CellTiter-Glo luminescence, 72 h. actives 7.5% (n = 37,000). inhibition, % (no concentration beside the values); in the data active means inhibition above about 80%; inconclusive means no clear call, values can overlap the other calls
# * = called active by the depositor; u = inconclusive; x = not tested or not shown; ! = a repeat was not active. Sampled rows, rich in hits. Any-hit rate of the full collection: about 8.1%.
SMILES,Hedgehog inh,MITF inhib,NOMO-1 viab
COc1ccc(S(=O)(=O)Nc2ccc3c(c2)CC(=O)N([C@@H](C)CO)C[C@H](C)[C@H](CN(C)Cc2ccc(Cl)c(Cl)c2)O3)cc1,39,10,105*
C[C@H]1CN([C@@H](C)CO)C(=O)c2cccc(NC(=O)c3ccc(-c4nccs4)cc3)c2O[C@H]1CN(C)Cc1ccccc1,-73,-15,37
CC(=O)Nc1ccc(NC(=O)CN(c2cc(C(F)(F)F)ccc2Cl)S(C)(=O)=O)cc1,x,-8,9
CCn1c(SCC(=O)Nc2ccc(C(=O)O)cc2)nnc1-c1ccc(Cl)cc1,x,-7,31
Cc1csc(NC(=O)CSc2nc(C34CC5CC(CC(C5)C3)C4)ccc2C#N)n1,75*,63,105*
CN1CCN(C(c2ccccc2)c2ccccc2)CC1,38,15,14
COc1cccc(NC(=O)CSc2nnc(-c3ccncc3)n2-c2ccc(Br)cc2)c1,x,-2,14
Cc1cc(Cl)ccc1OC(C)C(=O)Nc1cccc(-c2nnc(-c3ccccc3)o2)c1 (stereo not given),x,-19,65
C[C@H]1CN([C@@H](C)CO)C(=O)Cc2cc(N(C)C)ccc2O[C@H]1CN(C)S(=O)(=O)c1ccc(Cl)cc1,-17,24,115*
C[C@H](CO)N1C[C@H](C)[C@H](CN(C)Cc2ccc(Oc3ccccc3)cc2)Oc2c(NC(=O)Nc3ccc(F)cc3)cccc2C1=O,-20,9,32
C[C@@H]1CN([C@@H](C)CO)C(=O)c2cccc(NC(=O)C3CCCCC3)c2O[C@@H]1CN(C)CC1CCCCC1,-2,-8,9
CC(C)c1ccc(NC(=O)Cn2cc([N+](=O)[O-])cn2)cc1,x,-21,26
C[C@H]1CN([C@@H](C)CO)C(=O)c2cccc(NC(=O)Nc3ccc(F)cc3)c2O[C@H]1CN(C)S(=O)(=O)c1ccc(Cl)cc1,108*,61,100*
CCOC(=O)c1c(/N=C/c2ccccc2O)sc(C)c1C,x,-7,23
COc1ccc(OC)c(C2N=C(Nc3nc4ccccc4s3)NC3=C2C(=O)CC(C)(C)C3)c1 (stereo not given),x,48,115*
COc1ccc(CSc2nnc(CSc3cccs3)n2C)cc1,8,-5,16
O=C(NCCNC(=O)c1cc2ccccc2cc1O)c1cc2ccccc2cc1O,x,3,-36
C[C@@H]1CN([C@H](C)CO)C(=O)c2cccc(NC(=O)c3nc4ccccc4s3)c2O[C@@H]1CN(C)S(=O)(=O)c1ccc(Cl)cc1,33,5,65
COc1ccc(-n2c(=S)[nH]c3cc(C(=O)NC4CCCC(C)C4C)ccc3c2=O)c(OC)c1 (stereo not given),0,38,87*
COc1ccc(S(=O)(=O)Nc2ccc3c(c2)CC(=O)N([C@H](C)CO)C[C@@H](C)[C@H](CN(C)Cc2ccc(Oc4ccccc4)cc2)O3)cc1,14,21,124*
CC1=C(/C=C/C(C)=C/C=C/C(C)=C\C(=O)O)C(C)(C)CCC1,82*,-118,71
C[C@@H]1CN([C@@H](C)CO)C(=O)Cc2cc(NC(=O)Cc3ccccc3)ccc2O[C@@H]1CN(C)Cc1ccc(Cl)c(Cl)c1,x,37,108*
C[C@H]1CN([C@@H](C)CO)C(=O)Cc2cc(NC(=O)Nc3ccc(C(F)(F)F)cc3)ccc2O[C@@H]1CN(C)Cc1ccc(C(F)(F)F)cc1,-2,0,126*
C[C@@H]1CN([C@@H](C)CO)C(=O)c2cc(NC(=O)Nc3ccc(C(F)(F)F)cc3)ccc2O[C@@H]1CN(C)Cc1ccc(-c2ccccc2)cc1,-11,-4,126*
C[C@H](CO)N1C[C@H](C)[C@@H](CN(C)Cc2ccc(C(F)(F)F)cc2)Oc2ccc(NS(=O)(=O)c3ccc(F)cc3)cc2C1=O,x,-28,35
SMILES,Hedgehog inh,MITF inhib,NOMO-1 viab
Cc1ccc(S(=O)(=O)NCC(=O)Nc2cccc(Cl)c2)cc1,x,7,-6
COc1ccc(NC(=O)Nc2ccc3c(c2)CC(=O)N([C@@H](C)CO)C[C@H](C)[C@@H](CN(C)Cc2ccc(C(F)(F)F)cc2)O3)cc1,x,11,51
COc1ccc(C(NC(C)=O)c2ccc3cccnc3c2O)cc1OC (stereo not given),x,69,107*
COC(=O)C[C@@H]1C(C(=O)O)=CO[C@@H](O[C@@H]2O[C@H](CO)[C@@H](O)[C@H](O)[C@H]2O)/C1=C\COC(=O)/C=C/c1ccccc1,15,1,-8
C[C@@H]1CN([C@@H](C)CO)C(=O)c2cc(NC(=O)Nc3ccccc3)ccc2O[C@@H]1CN(C)Cc1ccc(Cl)c(Cl)c1,39,34,112*
Cc1sc2ncnc(SCC(=O)Nc3ccccc3-c3ccccc3)c2c1C,x,61,34
C[C@@H]1CN([C@@H](C)CO)C(=O)c2cc(NC(=O)Nc3ccc(C(F)(F)F)cc3)ccc2O[C@H]1CN(C)Cc1ccc(-c2ccccc2)cc1,-4,-11,118*
CCOC(=O)c1ccc(-n2c(C)cc(C=C3C(=O)NC(=S)NC3=O)c2C)cc1,9,28,121*
C[C@@H]1CN([C@H](C)CO)C(=O)Cc2cc(NS(=O)(=O)c3ccccc3)ccc2O[C@@H]1CN(C)Cc1ccc(C(=O)Nc2ccccc2N)cc1,x,3,116*
C=C1C(=O)O[C@H]2C1CC[C@@](C)(O)[C@@H]1C[C@H](O)C(=C)[C@@H]12 (stereo not given in full),39,x,x
C[C@@H]1CN([C@H](C)CO)C(=O)c2cc(NC(=O)Nc3ccc4c(c3)OCO4)ccc2O[C@H]1CN(C)C(=O)Nc1ccc(C(F)(F)F)cc1,0,28,23
C[C@@H]1CCCCO[C@H](CN(C)C(=O)Nc2cccc3ccccc23)[C@@H](C)CN([C@H](C)CO)C(=O)c2cc(NS(=O)(=O)c3ccccc3)ccc2O1,x,15,41
CCOc1c(CNCc2ccccn2)cccc1OC,x,-7,0
Cc1ccc(-c2cc(C(F)(F)F)n3nc(C(=O)NCc4cc(C)n(C)n4)cc3n2)cc1C,x,-1,66
C[C@H]1CN([C@@H](C)CO)C(=O)Cc2cc(NC(=O)CCC(F)(F)F)ccc2O[C@H]1CN(C)S(=O)(=O)c1ccc(F)cc1,-6,32,126*
CSc1nc2sc3c(c2c2nnc(SCC(=O)Nc4ccccc4)n12)CCC3,x,80,129*
CO[C@@]1(c2ccc3c(c2)OCO3)OC[C@@H]2[C@@H](c3ccc4c(c3)OCO4)OC[C@@]21O,40,x,x
CCCCC1(Cc2ccccc2)C(=O)Nc2ccccc2C1=O (stereo not given),x,27,44
Cc1ccc(O)c(C2=Nc3ccccc3N=C(C(F)(F)F)C2)c1,-56,19,89*
C[C@H](CO)N1C[C@H](C)[C@@H](CN(C)Cc2ccc(Cl)c(Cl)c2)Oc2c(NC(=O)C3CCOCC3)cccc2C1=O,-2,-10,34
CC(C)=CCCC(C)(O)C1Cc2cc(C(=O)O)cc(CC=C(C)C)c2O1 (stereo not given),-20,x,x
CC(C)NC(=O)Nc1ccc2c(c1)CC(=O)N([C@@H](C)CO)C[C@@H](C)[C@@H](CN(C)Cc1ccc(C(=O)Nc3ccccc3N)cc1)O2,x,2,107*
COc1ccc(C)cc1N(CC(=O)Nc1cccc(Cl)c1Cl)S(C)(=O)=O,x,-12,0
CCn1c(SCC(=O)Nc2cccc(F)c2)nnc1-c1ccc(Cl)cc1Cl,x,31,27
C[C@H](CO)N1C[C@H](C)[C@H](CN(C)Cc2ccncc2)Oc2ccc(NC(=O)Nc3ccc(F)cc3)cc2CC1=O,7,-14,-8
SMILES,Hedgehog inh,MITF inhib,NOMO-1 viab
COc1ccc(C2C3=C(CC(C)(C)CC3=O)N(C)C3=C2C(=O)CC(C)(C)C3)cc1,-4,5,7
C[C@H]1CN([C@@H](C)CO)C(=O)c2cccc(NC(=O)c3nc4ccccc4s3)c2O[C@H]1CN(C)Cc1ccc(C(F)(F)F)cc1,-4,-8,50
COc1ccc(CN(C)C[C@H]2Oc3c(NC(=O)Nc4ccc(OC)cc4)cccc3C(=O)N([C@@H](C)CO)C[C@H]2C)cc1,2,-15,14
COc1cc(NC(=O)COc2ccc(Cl)cc2)c(C(=O)O)cc1OC,x,-11,-11
CC(C)(C)c1ccc(C(=O)Nc2ccc(NC(=O)COc3ccc([N+](=O)[O-])cc3)cc2)cc1,x,-5,2
C[C@H](CO)N1C[C@H](C)[C@@H](CN(C)Cc2ccc(C(=O)Nc3ccccc3N)cc2)Oc2ccc(NC(=O)Nc3ccc(F)cc3)cc2C1=O,x,0,31

# Compound activity (PubChem BioAssay)
